Data published in ChEMBL document CHEMBL3988442, “University of Dundee, Small-Polar-MMV Screening Library” (2021).

Target: T1, Methionyl-tRNA synthetase, putative (Leishmania donovani (strain BPK282A1)) (UniProt E9BF75)
T1 sequence (whole entry): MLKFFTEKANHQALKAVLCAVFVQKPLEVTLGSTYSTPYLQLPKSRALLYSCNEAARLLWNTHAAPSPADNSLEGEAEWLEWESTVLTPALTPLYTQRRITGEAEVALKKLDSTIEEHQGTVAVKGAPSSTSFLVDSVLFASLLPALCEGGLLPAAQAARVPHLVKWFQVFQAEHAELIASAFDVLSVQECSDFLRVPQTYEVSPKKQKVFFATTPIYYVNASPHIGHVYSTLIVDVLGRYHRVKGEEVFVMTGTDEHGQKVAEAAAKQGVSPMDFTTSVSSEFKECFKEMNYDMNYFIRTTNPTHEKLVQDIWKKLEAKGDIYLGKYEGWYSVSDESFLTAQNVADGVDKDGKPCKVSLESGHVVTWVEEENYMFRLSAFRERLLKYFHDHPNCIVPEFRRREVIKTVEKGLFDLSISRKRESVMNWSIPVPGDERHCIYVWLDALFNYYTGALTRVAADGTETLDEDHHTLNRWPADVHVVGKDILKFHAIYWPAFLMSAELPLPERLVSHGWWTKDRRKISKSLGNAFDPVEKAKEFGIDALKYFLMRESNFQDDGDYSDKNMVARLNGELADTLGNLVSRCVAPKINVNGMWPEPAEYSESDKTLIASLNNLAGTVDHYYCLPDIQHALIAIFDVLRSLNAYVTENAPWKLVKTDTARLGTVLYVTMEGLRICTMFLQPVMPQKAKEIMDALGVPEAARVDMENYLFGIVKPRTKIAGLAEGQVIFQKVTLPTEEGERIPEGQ
Test: Leishmania donovani Methionine tRNA synthetase (LdMetRS):v7. Dose response assay
Assay type: functional
Set-up: conc 80 nM, time 150 minutes

Which PXC50 (MAX_EFFECT 13.77672209) does the source give for `Cn1ncc2c(NCCO)nc(Nc3cccc(OC(F)(F)F)c3)nc21` here?
The PXC50 was < 4.

And the PXC50 (MAX_EFFECT 18.02575107)?
The PXC50 was < 4.

And the PXC50 (MAX_EFFECT 24.6628131)?
The PXC50 was < 4.

With `Cn1ncc2c(NCCN3CCOCC3)nc(Nc3ccc(F)c(F)c3)nc21` as the compound, how does the PXC50 (BOTTOM 0.0547, HILLSLOPE 0.927770989, MAX_EFFECT 85.76850095, TOP 98.88350894) read?
Its PXC50 is 4.86.

What about the PXC50 (BOTTOM -0.988495369, HILLSLOPE 1.035285925, MAX_EFFECT 73.01886792, TOP 82.1779252) of the same compound?
The PXC50 was 4.91.

And the PXC50 (BOTTOM -7.338677117, HILLSLOPE 0.775594481, MAX_EFFECT 82.64840183, TOP 100.0)?
Its PXC50 is 4.76.

What does the source list for `COc1cc(Nc2nc(NCCO)c3cnn(C)c3n2)cc(C(F)(F)F)c1`?
PXC50 (MAX_EFFECT 10.13215859): < 4; PXC50 (MAX_EFFECT 10.95041322): < 4; PXC50 (MAX_EFFECT 12.18568665): < 4

Which results are given for `COc1cnc(Nc2ccc(F)c(F)c2)nc1NCCO`?
PXC50 (BOTTOM 1.119092506, HILLSLOPE 0.867597172, MAX_EFFECT 78.41409692, TOP 85.56949583): 5.21; PXC50 (BOTTOM 1.563075745, HILLSLOPE 0.960019265, MAX_EFFECT 80.27079304, TOP 89.78065845): 4.95; PXC50 (BOTTOM 4.457946708, HILLSLOPE 0.924831459, MAX_EFFECT 80.78512397, TOP 87.63131575): 5.14

For `Cc1cnn(CCNCc2c(C)nn(CCO)c2C)c1`, which PXC50 (MAX_EFFECT 2.721088435) is on record?
Its PXC50 is < 4.

And the PXC50 (MAX_EFFECT 5.072463768)?
Its PXC50 is < 4.

What about the PXC50 (MAX_EFFECT 8.23117338) of the same compound?
The PXC50 was < 4.

What does the source list for `N[C@@H]1c2ccccc2C2(CCN(c3cnc4ccccc4n3)CC2)[C@H]1O`?
PXC50 (BOTTOM 0.263751901, HILLSLOPE 1.516790173, MAX_EFFECT 51.81975737, TOP 100.0): 4.02; PXC50 (BOTTOM -0.439515819, HILLSLOPE 1.13741317, MAX_EFFECT 66.44295302, TOP 100.0): 4.24; PXC50 (BOTTOM -1.864115217, HILLSLOPE 1.086184415, MAX_EFFECT 68.05555556, TOP 100.0): 4.32

`COCCNc1cc(-c2ccccc2CCN)c2cc[nH]c2n1` was tested. Which PXC50 (BOTTOM -0.0153, HILLSLOPE 1.167622452, MAX_EFFECT 63.88888889, TOP 100.0) did it give?
The PXC50 was 4.2.

What about the PXC50 (MAX_EFFECT 46.30872483) of the same compound?
The PXC50 was < 4.

What about the PXC50 (MAX_EFFECT 46.96707106) of the same compound?
Its PXC50 is < 4.

Which results are given for `O=C(N1CCOCC(O)C1)C1(c2ccc(Cl)cc2)CCC1` (centres undefined)?
PXC50 (MAX_EFFECT 0.0): < 4; PXC50 (MAX_EFFECT -0.875656743): < 4; PXC50 (MAX_EFFECT -1.449275362): < 4

Which PXC50 (MAX_EFFECT 42.26415094) does the source give for `Cn1ncc2c(NCCO)nc(Nc3ccccc3)nc21` here?
Its PXC50 is < 4.

What about the PXC50 (MAX_EFFECT 47.32824427) of the same compound?
Its PXC50 is < 4.

And the PXC50 (MAX_EFFECT 49.56140351)?
Its PXC50 is < 4.

What does the source list for `CCCCOC(=O)CNc1nc(Nc2ccc(F)c(F)c2)nc2c1cnn2C`?
PXC50 (MAX_EFFECT 18.05225653): < 4; PXC50 (MAX_EFFECT 18.45493562): < 4; PXC50 (MAX_EFFECT 25.28301887): < 4

Which results are given for `CNc1cc(-c2cccc(CN)c2)c2cc[nH]c2n1`?
PXC50 (BOTTOM 0.988395417, HILLSLOPE 1.522848712, MAX_EFFECT 89.26174497, TOP 100.0): 4.55; PXC50 (BOTTOM -0.303339397, HILLSLOPE 1.457263574, MAX_EFFECT 90.27777778, TOP 100.0): 4.5; PXC50 (BOTTOM -1.705392775, HILLSLOPE 1.008817214, MAX_EFFECT 54.59272097, TOP 100.0): 4.07

Which PXC50 (BOTTOM 0.586623965, HILLSLOPE 0.960788857, MAX_EFFECT 61.0738255, TOP 100.0) does the source give for `O=C1NCC(c2ccc(F)cc2)Cc2[nH]c(CCN3CCCC3)nc21` (centres undefined) here?
Its PXC50 is 4.15.

What about the PXC50 (BOTTOM 2.860481636, HILLSLOPE 1.198642369, MAX_EFFECT 65.27777778, TOP 100.0) of the same compound?
Its PXC50 is 4.21.

And the PXC50 (BOTTOM -5.455719139, HILLSLOPE 0.971400426, MAX_EFFECT 59.44540728, TOP 100.0)?
The PXC50 was 4.18.

Which results are given for `CNC(=O)CNc1nc(Nc2ccc(F)c(F)c2)nc2c1cnn2C`?
PXC50 (BOTTOM -2.014141631, HILLSLOPE 0.719425381, MAX_EFFECT 67.11798839, TOP 100.0): 4.45; PXC50 (BOTTOM -2.647341189, HILLSLOPE 0.864486673, MAX_EFFECT 64.80686695, TOP 100.0): 4.36; PXC50 (BOTTOM -5.796593818, HILLSLOPE 0.871793388, MAX_EFFECT 66.50831354, TOP 100.0): 4.35

Which PXC50 (MAX_EFFECT 33.39622642) does the source give for `Cn1ncc2c(NCCO)nc(Nc3cccc(C(F)(F)F)c3)nc21` here?
Its PXC50 is < 4.

What about the PXC50 (MAX_EFFECT 39.26940639) of the same compound?
The PXC50 was < 4.

And the PXC50 (MAX_EFFECT 40.60721063)?
The PXC50 was < 4.

With `OCCCNc1ccnc(Nc2cccc(C(F)(F)F)c2)n1` as the compound, how does the PXC50 (BOTTOM -1.471323434, HILLSLOPE 0.842843203, MAX_EFFECT 51.77570093, TOP 92.13190163) read?
Its PXC50 is 4.16.

And the PXC50 (BOTTOM -3.274011796, HILLSLOPE 1.62633592, MAX_EFFECT 57.93991416, TOP 100.0)?
Its PXC50 is 4.09.

And the PXC50 (MAX_EFFECT 49.40617577)?
The PXC50 was < 4.

With `Cc1nc(C)n(CC2CCCN2Cc2nc(C)c3ccccc3n2)n1` (centres undefined) as the compound, how does the PXC50 (BOTTOM 0.925302431, HILLSLOPE 1.017320837, MAX_EFFECT 67.36111111, TOP 99.90284223) read?
The PXC50 was 4.31.

What about the PXC50 (BOTTOM 1.588399375, HILLSLOPE 1.270951942, MAX_EFFECT 69.49740035, TOP 100.0) of the same compound?
The PXC50 was 4.3.

And the PXC50 (BOTTOM 6.646518839, HILLSLOPE 0.950758055, MAX_EFFECT 62.41610738, TOP 100.0)?
The PXC50 was 4.2.

Which results are given for `Cn1ncc2c(NCC3CCOC3)nc(Nc3ccc(F)c(F)c3)nc21` (centres undefined)?
PXC50 (BOTTOM 0.0, HILLSLOPE 0.829006149, MAX_EFFECT 88.54961832, TOP 100.0): 4.89; PXC50 (BOTTOM 5.170404417, HILLSLOPE 0.914601234, MAX_EFFECT 86.40350877, TOP 102.339634): 4.72; PXC50 (BOTTOM -0.903989981, HILLSLOPE 0.887117975, MAX_EFFECT 86.41509434, TOP 97.82602818): 4.97

For `CN(C)c1nc(Nc2ccc(F)c(F)c2)nc2c1cnn2C`, which PXC50 (BOTTOM 0.0, HILLSLOPE 0.943271721, MAX_EFFECT 54.1567696, TOP 49.71942024) is on record?
The PXC50 was 6.12.

And the PXC50 (BOTTOM 0.0, HILLSLOPE 1.040792015, MAX_EFFECT 59.65665236, TOP 50.11386445)?
Its PXC50 is 6.1.

And the PXC50 (BOTTOM 0.0, HILLSLOPE 1.064354186, MAX_EFFECT 50.0967118, TOP 49.52260288)?
The PXC50 was 6.2.
